Data: PubChem BioAssay
Active and inactive are the calls of the source.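 Rule for the calls, unless noted: active = fluorescence slope higher than the sample average by over 3 SD (cut at about -0.22 in these data, passing the limit was not always enough); inactive = the rest.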

What was measured:
[1] = inhibitors of TNFa-induced NFkB p65 translocation, primary screen, imaging, HUVEC, MLSMR starter and 10KST1 sets (AID 438;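 active = inhibition above 20% together with a positive visual image hit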;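 note: compound added about 3h40 before a 20 min TNFalpha stimulation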;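 for inhibition: signal is the nuclear over cytoplasmic p65 intensity ratio per well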); details: HUVEC TNFa-induced p65 nuclear translocation; cell count: measured here: nuclei count (cytotoxicity indicator), at 2.08 µM; inhibition: at 2 µM, stronger effect = higher value, 0% TNFa-plus-vehicle, 100% no-TNFa wells
[2] = reduction of polyQ htt aggregates in cells – imaging, exon1htt(103Q)mCFP cells, high-content imaging, primary screen (AID 483;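 active = visual image review flags a hit and inhibition of aggregation exceeds 20%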;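 note: compound exposure lasted 3 days before fixation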;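 for nuclei count: percent of the per-plate median nuclei count of sample wells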); details: exon1htt(103Q)mCFP cell line, aggregate imaging, at 2 µM; inhibition of aggregation: stronger effect = higher value; nuclei count: measured here: cell count, toxicity
[3] = endothelial E-selectin expression blockers – imaging, HUVEC, immunofluorescence, MLSMR starter and 10KST1 sets, primary screen (AID 487;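 active = visually confirmed hit in the image check and inhibition above 20%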;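 for inhibition: signal is fraction of cell area covered by stained E-selectin grains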;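 for nuclei count: 100% = median nuclei count of all wells on the same plate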); details: HUVEC TNFalpha-induced E-selectin immunofluorescence imaging, at 2 µM; inhibition: stronger effect = higher value; nuclei count: measured here: cell number, toxicity
[4] = molecular target: Voltage-gated potassium channel subunit beta-2 (Rattus norvegicus) (UniProt P62483); experiment: inhibitors of rat Kvbeta2 reductase activity – biochemical, NADPH fluorescence, primary screen (AID 622); details: recombinant KvBeta, 4-cyanobenzaldehyde reduction, at 10 µM, stronger effect = higher value;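 note: slope of raw intensity against log time taken from 70 to 1610 s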
Sequence of Voltage-gated potassium channel subunit beta-2 (Rattus norvegicus) (P62483 whole entry, looked up): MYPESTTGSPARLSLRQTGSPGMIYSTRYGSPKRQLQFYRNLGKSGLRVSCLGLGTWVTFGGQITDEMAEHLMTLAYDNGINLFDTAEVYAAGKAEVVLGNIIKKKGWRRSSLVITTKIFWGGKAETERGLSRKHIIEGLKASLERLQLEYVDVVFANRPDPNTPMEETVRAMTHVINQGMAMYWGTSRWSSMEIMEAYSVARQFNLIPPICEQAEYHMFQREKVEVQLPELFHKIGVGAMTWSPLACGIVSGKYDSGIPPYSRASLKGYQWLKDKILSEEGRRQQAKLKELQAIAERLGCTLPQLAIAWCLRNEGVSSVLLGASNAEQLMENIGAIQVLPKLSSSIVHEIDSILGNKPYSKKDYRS

[5] = molecular target: Voltage-gated potassium channel subunit beta-2 (Rattus norvegicus) (UniProt P62483); experiment: enhancers of rat Kvbeta2 NADPH turnover – biochemical, NADPH fluorescence, primary screen (AID 623;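 active = NADPH fluorescence slope more negative than the mean of all samples by about 3 SD, 99.7% confidence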;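 note: fluorescence intensity change per second fitted from 20 to 320 s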); details: Recombinant KvBeta, NADPH fluorescence decrease slope, 10 min; at 10 µM; stronger effect = lower value
[6] = molecular target: Alpha-2C adrenergic receptor (Homo sapiens) (UniProt P18825); experiment: compounds altering alpha2C-coupled GIRK flux – cell-based, HEK293 alpha2C/GIRK1/2, thallium flux, primary screen (AID 624;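 active = fluorescence slope after compound addition differing from the mean of all screened samples at 99.7% confidence, in either direction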;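 note: slope of fluorescence ratio to pre-addition baseline per second over 15 to 24 s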); details: thallium flux BTC fluorescence, at 10 µM, actives lie on both sides
Sequence of Alpha-2C adrenergic receptor (Homo sapiens) (P18825 whole entry, looked up): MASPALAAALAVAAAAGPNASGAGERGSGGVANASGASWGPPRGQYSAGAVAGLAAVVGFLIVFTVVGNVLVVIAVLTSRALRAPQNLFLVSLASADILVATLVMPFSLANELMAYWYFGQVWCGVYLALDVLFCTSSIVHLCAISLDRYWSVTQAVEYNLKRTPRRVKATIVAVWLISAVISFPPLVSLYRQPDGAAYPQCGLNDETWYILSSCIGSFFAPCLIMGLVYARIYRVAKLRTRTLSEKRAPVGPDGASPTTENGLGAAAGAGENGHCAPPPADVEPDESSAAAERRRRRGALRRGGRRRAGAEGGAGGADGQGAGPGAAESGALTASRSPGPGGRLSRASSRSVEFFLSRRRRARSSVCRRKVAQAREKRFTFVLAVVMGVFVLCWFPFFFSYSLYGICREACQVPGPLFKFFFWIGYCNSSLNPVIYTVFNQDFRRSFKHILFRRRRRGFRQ

[7] = blockers of RIG-like receptor reporter activation – cell-based, Sendai virus stimulus, luciferase, 10K MLSCN set, TLR/RLR signaling modifier project, primary screen (AID 602276;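 active = inhibition at or above 50% at 10 µM; inactive = inhibition below 50%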;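 note: firefly luciferase from ISG56 promoter only with Renilla not read in this screen; 0% = Sendai virus plus DMSO and 100% = medium plus DMSO without virus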); details: HEK293 RL24 IRF3 luciferase reporter, at 10 µM, stronger effect = higher value
[8] = TLR3 IRF3 reporter activation blockers – cell-based, poly I:C stimulus, luciferase, 10K MLSCN set, primary screen (AID 602277;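 active = inhibition of the reporter signal at or above 50%; inactive = inhibition below 50%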); details: HEK293-TLR3 RL24 IRF3 luciferase reporter, at 10 µM, stronger effect = higher value

Row | Compound | cell count [1] | inhibition [1] | inhibition of aggregation [2] | nuclei count [2] [%] | inhibition [3] | nuclei count [3] [%] | fluorescence slope [4] | NADPH fluorescence slope [5] | slope [6] | inhibition [7] | inhibition [8]
1 | C=CCN1C(=O)C2(/C(=C(\O)c3ccc4c(c3)OCCO4)C(=O)C(=O)N2CCCOC)c2ccccc21 (centres undefined) | 390 | 8.6% (inactive) | 0.7% (inactive) | 104 | -37.2% (inactive) | 128 | -0.465 (inactive) | -1.1e-05 (inactive) | 0.00507 (inactive) | 20.5% (inactive) | 21.2% (inactive)
2 | CC(=O)Nc1cccc(Oc2nc(C)cc(C)c2C#N)c1 | 950 | 4% (inactive) | 0.6% (inactive) | 111 | -87% (inactive) | 124 | -0.553 (inactive) | -1.7e-05 (inactive) | 0.00763 (inactive) | 2.68% (inactive) | 22.3% (inactive)
3 | COc1ccccc1N1CCN(C(=O)c2ccc(S(=O)(=O)N3CCCCCC3)cc2)CC1 | 604 | -13% (inactive) | -9.1% (inactive) | 89.6 | -59.2% (inactive) | 89.3 | -0.606 (inactive) | -2.1e-05 (inactive) | 0.0031 (inactive) | -1.31% (inactive) | -1.9% (inactive)
4 | CC1CCN(c2oc(-c3ccccc3F)nc2C#N)CC1 | 578 | 5% (inactive) | -3.3% (inactive) | 122 | -32.2% (inactive) | 114 | -0.411 (inactive) | 7.4e-06 (inactive) | 0.00601 (inactive) | -30.7% (inactive) | -73.4% (inactive)
5 | COc1ccccc1Oc1ccc(S(=O)(=O)N2CCOCC2)cc1S(=O)(=O)N1CCOCC1 | 242 | 2.9% (inactive) | 24.3% (inactive) | 106 | -142% (inactive) | 132 | -0.377 (inactive) | 5.2e-07 (inactive) | 0.00572 (inactive) | 10% (inactive) | 1.69% (inactive)
6 | Oc1ccc(-c2n[nH]c(=S)n2Cc2ccccc2)cc1 | 409 | 9.6% (inactive) | -13.1% (inactive) | 109 | -75.1% (inactive) | 116 | -0.485 (inactive) | 4.7e-05 (inactive) | 0.00348 (inactive) | -8.79% (inactive) | -1.56% (inactive)
7 | O=S(=O)(c1cccs1)N1CCN(C/C=C/c2ccccc2)CC1 | 359 | 2.4% (inactive) | -19.8% (inactive) | 108 | 62.2% (inactive) | 94.8 | -0.492 (inactive) | -4.5e-05 (inactive) | 0.00442 (inactive) | 10.2% (inactive) | 9.74% (inactive)
8 | Nc1nnc(C(=O)c2ccccc2N)s1 | 384 | -5.3% (inactive) | -21% (inactive) | 99.9 | -41.8% (inactive) | 106 | -0.438 (inactive) | -0.000136 (inactive) | 0.00502 (inactive) | -1.19% (inactive) | -4.86% (inactive)
9 | O=C(Nc1ccc2snnc2c1)N1CCN(c2ccccc2)CC1 | 454 | 1.6% (inactive) | 0.7% (inactive) | 101 | 0.3% (inactive) | 117 | -0.425 (inactive) | 7.2e-06 (inactive) | 0.00518 (inactive) | 4.94% (inactive) | -57.8% (inactive)
10 | Cc1cc(C)n(-c2ccc3cccc(NS(C)(=O)=O)c3n2)n1 | 221 | 13.2% (inactive) | -10.7% (inactive) | 76.6 | 26.7% (inactive) | 107 | -0.392 (inactive) | -3.1e-05 (inactive) | 0.00539 (inactive) | 11% (inactive) | 12.8% (inactive)
11 | CCOC(=O)c1oc2ccccc2c1NC(=O)COC | 602 | -1.8% (inactive) | 15.5% (inactive) | 92.3 | 66.5% (inactive) | 59.1 | -0.486 (inactive) | -1.7e-05 (inactive) | 0.00552 (inactive) | -14.3% (inactive) | 4.92% (inactive)
12 | CCOC(=O)C1=C(C)N(C)C(=O)NC1c1ccccc1OC (centres undefined) | 692 | -11.4% (inactive) | -20.9% (inactive) | 92.6 | 50.2% (inactive) | 93.2 | -0.4 (inactive) | -1.2e-05 (inactive) | 0.00553 (inactive) | 16.2% (inactive) | 33.7% (inactive)
13 | COC(=O)c1cc(-c2c(C)oc3cc(O)ccc3c2=O)c(C)o1 | 609 | -2.2% (inactive) | -24% (inactive) | 114 | -117% (inactive) | 167 | -0.129 (active) | 2.7e-05 (inactive) | 0.0074 (inactive) | 4.96% (inactive) | 1.06% (inactive)
14 | CS(=O)(=O)N1CCN(c2ccccc2NC(=O)c2cccs2)CC1 | 629 | 0.5% (inactive) | -6.7% (inactive) | 105 | -0.6% (inactive) | 89.5 | -0.501 (inactive) | 1.2e-05 (inactive) | 0.00365 (inactive) | 11.6% (inactive) | 18.8% (inactive)
